Data published in ChEMBL document CHEMBL2218924, “A broad activity screen in support of a chemogenomic map for kinase signalling research and drug discovery” (Biochem J, 2013).

Experiments:
[1] = biological target: Serine/threonine-protein kinase SIK1 (Homo sapiens) (UniProt P57059); details: at 10 µM
[2] = biological target: SRSF protein kinase 1 (Homo sapiens) (UniProt Q96SB4); details: at 1 µM
[3] = biological target: SRSF protein kinase 1 (Homo sapiens) (UniProt Q96SB4); details: at 10 µM
[4] = biological target: SRSF protein kinase 2 (Homo sapiens) (UniProt P78362); details: at 1 µM
Sequence of SRSF protein kinase 2 (Homo sapiens) (P78362 whole entry, looked up): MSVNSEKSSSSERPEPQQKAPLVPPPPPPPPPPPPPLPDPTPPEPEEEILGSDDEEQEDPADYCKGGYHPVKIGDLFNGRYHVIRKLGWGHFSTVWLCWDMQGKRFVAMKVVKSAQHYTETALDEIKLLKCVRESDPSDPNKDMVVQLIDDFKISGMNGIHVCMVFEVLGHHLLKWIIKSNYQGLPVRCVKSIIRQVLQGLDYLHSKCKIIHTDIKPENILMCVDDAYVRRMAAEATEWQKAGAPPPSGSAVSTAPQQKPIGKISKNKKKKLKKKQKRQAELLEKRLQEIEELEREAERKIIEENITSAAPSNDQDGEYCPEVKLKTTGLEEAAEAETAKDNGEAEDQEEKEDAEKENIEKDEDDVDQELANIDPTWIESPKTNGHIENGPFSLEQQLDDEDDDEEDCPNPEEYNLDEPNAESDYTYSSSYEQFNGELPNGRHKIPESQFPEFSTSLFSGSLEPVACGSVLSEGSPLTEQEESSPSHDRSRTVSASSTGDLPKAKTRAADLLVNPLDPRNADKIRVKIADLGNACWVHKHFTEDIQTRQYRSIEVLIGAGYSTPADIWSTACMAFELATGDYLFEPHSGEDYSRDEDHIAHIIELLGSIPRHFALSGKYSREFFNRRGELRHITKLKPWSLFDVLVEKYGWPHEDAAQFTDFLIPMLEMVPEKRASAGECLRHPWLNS

[5] = biological target: SRSF protein kinase 2 (Homo sapiens) (UniProt P78362); details: at 10 µM
[6] = biological target: Serine/threonine-protein kinase 33 (Homo sapiens) (UniProt Q9BYT3); details: at 1 µM
Sequence of Serine/threonine-protein kinase 33 (Homo sapiens) (Q9BYT3 whole entry, looked up): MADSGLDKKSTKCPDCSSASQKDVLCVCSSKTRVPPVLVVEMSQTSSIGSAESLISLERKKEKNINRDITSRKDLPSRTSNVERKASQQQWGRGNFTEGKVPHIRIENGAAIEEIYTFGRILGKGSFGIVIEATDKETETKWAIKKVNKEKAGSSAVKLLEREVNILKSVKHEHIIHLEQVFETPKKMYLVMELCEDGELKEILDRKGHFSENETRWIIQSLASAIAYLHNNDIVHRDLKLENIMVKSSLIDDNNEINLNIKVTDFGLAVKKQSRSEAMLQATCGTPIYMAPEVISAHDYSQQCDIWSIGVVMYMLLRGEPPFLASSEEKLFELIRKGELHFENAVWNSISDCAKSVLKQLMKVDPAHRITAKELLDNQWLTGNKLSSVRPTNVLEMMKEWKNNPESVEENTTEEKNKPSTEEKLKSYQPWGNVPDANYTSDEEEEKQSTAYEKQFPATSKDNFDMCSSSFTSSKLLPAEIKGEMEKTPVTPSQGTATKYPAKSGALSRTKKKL

[7] = biological target: Serine/threonine-protein kinase 33 (Homo sapiens) (UniProt Q9BYT3); details: at 10 µM
[8] = biological target: T1, Mitogen-activated protein kinase kinase kinase 7 (Homo sapiens) (UniProt O43318); details: at 1 µM
T1 sequence (whole entry): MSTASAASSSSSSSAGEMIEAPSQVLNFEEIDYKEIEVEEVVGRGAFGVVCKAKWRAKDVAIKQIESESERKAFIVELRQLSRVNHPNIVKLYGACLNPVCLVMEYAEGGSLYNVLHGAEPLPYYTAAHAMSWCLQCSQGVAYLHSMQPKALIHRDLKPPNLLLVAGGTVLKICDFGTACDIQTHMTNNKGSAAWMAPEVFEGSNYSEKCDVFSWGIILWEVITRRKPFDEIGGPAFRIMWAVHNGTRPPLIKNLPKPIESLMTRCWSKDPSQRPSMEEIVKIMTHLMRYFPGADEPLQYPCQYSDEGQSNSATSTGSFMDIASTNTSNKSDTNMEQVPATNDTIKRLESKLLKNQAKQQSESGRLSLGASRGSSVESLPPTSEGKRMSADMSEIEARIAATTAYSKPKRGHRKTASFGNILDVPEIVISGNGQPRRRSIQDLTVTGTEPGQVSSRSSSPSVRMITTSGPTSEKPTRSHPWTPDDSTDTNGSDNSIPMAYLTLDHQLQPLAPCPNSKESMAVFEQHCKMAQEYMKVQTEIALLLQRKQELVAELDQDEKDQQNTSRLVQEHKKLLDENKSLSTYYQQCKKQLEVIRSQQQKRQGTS

[9] = biological target: T1, Mitogen-activated protein kinase kinase kinase 7 (Homo sapiens); details: at 10 µM
[10] = biological target: T2, Serine/threonine-protein kinase TAO1 (Homo sapiens) (UniProt Q7L7X3); details: at 1 µM
T2 sequence (whole entry): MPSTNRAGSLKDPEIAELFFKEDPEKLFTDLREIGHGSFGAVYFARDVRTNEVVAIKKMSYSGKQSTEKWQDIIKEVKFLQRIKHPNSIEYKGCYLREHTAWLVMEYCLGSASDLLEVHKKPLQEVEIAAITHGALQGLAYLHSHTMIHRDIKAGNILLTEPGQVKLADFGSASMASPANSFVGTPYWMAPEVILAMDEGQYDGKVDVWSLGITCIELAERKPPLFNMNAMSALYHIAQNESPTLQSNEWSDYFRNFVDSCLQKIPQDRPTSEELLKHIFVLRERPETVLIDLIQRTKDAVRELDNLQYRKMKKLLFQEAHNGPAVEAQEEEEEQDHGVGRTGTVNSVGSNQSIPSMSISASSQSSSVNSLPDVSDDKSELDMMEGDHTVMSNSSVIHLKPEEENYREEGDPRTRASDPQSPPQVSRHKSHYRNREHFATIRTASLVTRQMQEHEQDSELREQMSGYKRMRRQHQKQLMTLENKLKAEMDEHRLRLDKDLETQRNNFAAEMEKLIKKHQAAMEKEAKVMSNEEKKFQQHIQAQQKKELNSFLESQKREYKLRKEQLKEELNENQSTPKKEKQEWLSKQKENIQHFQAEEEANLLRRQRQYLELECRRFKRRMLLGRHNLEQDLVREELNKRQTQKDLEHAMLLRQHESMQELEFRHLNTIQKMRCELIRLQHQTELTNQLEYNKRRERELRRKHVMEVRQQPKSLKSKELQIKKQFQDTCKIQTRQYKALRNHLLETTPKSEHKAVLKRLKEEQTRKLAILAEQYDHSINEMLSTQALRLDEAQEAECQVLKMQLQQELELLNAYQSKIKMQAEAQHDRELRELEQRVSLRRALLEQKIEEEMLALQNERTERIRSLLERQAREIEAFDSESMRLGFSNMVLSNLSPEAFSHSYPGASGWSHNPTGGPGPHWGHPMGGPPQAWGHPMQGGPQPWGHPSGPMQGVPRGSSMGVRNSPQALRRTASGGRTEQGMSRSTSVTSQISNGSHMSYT

[11] = biological target: T2, Serine/threonine-protein kinase TAO1 (Homo sapiens); details: at 10 µM
[12] = biological target: T3, Serine/threonine-protein kinase TAO2 (Homo sapiens) (UniProt Q9UL54); details: at 1 µM
T3 sequence (whole entry): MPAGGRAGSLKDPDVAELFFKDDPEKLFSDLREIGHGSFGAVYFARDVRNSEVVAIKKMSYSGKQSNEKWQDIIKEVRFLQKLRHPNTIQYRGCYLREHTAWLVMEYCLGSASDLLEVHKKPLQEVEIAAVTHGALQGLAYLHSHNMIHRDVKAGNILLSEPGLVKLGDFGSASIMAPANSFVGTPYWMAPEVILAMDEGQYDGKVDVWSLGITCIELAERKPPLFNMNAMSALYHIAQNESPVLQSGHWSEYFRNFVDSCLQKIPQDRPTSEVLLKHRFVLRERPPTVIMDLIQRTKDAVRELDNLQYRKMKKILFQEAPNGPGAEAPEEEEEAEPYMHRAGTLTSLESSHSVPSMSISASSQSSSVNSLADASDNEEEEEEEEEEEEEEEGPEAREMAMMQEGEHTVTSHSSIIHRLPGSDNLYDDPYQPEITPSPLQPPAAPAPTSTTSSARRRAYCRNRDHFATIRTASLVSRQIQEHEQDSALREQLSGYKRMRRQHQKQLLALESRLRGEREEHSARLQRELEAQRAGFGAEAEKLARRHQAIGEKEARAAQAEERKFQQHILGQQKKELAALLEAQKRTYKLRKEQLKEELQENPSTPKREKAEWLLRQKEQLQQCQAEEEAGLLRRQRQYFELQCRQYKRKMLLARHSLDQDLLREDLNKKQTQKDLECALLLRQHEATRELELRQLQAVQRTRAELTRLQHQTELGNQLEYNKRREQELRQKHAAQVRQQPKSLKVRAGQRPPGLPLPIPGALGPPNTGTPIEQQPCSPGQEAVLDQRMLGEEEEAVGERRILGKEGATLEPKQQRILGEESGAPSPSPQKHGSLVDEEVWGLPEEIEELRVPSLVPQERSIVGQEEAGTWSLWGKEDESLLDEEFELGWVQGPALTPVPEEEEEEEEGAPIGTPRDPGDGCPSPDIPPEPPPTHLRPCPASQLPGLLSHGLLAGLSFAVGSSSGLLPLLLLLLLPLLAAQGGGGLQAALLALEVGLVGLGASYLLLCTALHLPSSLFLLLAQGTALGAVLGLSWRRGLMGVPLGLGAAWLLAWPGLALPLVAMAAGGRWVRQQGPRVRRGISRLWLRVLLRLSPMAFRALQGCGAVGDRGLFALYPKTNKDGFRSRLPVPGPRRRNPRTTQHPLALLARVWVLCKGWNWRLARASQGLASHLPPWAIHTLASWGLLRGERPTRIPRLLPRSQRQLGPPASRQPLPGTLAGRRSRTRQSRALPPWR

[13] = biological target: T3, Serine/threonine-protein kinase TAO2 (Homo sapiens); details: at 10 µM
[14] = biological target: T4, Serine/threonine-protein kinase TAO3 (Homo sapiens) (UniProt Q9H2K8); details: at 1 µM
T4 sequence (whole entry): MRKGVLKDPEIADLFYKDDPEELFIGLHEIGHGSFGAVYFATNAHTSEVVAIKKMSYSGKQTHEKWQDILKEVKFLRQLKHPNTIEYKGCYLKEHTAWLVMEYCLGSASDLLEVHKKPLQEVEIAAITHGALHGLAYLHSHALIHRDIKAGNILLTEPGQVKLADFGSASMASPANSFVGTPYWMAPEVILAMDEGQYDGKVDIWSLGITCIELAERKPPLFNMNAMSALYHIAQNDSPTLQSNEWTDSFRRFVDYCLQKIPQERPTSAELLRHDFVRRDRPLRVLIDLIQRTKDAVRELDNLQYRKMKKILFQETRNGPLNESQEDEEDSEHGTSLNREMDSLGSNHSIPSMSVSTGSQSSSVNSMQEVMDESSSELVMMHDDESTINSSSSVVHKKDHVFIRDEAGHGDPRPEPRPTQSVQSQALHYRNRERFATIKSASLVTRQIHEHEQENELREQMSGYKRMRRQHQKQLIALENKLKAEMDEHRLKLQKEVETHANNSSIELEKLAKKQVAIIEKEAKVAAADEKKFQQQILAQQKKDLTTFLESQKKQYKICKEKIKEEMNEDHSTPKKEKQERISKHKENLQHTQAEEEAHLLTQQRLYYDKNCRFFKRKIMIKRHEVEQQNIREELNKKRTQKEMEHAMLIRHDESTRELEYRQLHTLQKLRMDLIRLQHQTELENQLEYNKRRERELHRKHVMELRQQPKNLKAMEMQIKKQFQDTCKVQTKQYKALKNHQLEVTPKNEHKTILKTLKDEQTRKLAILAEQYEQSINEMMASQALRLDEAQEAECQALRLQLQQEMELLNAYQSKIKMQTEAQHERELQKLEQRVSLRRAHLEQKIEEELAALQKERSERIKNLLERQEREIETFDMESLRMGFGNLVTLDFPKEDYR

[15] = biological target: T4, Serine/threonine-protein kinase TAO3 (Homo sapiens); details: at 10 µM
[16] = biological target: T5, Serine/threonine-protein kinase TBK1 (Homo sapiens) (UniProt Q9UHD2); details: at 1 µM
T5 sequence (whole entry): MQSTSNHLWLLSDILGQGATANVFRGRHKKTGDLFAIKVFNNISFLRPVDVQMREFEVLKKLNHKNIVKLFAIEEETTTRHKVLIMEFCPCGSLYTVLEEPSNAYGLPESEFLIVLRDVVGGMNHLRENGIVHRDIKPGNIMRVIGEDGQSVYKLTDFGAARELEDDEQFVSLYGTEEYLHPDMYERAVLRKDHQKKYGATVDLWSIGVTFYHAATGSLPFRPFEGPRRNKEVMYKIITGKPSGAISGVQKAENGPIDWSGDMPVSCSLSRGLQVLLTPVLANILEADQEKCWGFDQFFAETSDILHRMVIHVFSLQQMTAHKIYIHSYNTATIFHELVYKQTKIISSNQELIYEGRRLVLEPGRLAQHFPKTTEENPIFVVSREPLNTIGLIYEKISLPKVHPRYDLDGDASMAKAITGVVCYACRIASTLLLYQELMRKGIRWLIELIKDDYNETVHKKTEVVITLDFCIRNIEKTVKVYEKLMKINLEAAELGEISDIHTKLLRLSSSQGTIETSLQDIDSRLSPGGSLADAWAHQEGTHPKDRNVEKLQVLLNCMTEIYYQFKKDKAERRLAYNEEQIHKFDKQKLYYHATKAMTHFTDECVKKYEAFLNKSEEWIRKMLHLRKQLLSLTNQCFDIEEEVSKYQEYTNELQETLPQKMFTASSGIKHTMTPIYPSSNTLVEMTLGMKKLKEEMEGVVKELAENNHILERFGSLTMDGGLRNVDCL

[17] = biological target: Tyrosine-protein kinase SYK (Homo sapiens) (UniProt P43405); details: at 1 µM
[18] = biological target: Tyrosine-protein kinase SYK (Homo sapiens) (UniProt P43405); details: at 10 µM
[19] = biological target: Serine/threonine-protein kinase PLK2 (Homo sapiens) (UniProt Q9NYY3); details: at 1 µM
Sequence of Serine/threonine-protein kinase PLK2 (Homo sapiens) (Q9NYY3 whole entry, looked up): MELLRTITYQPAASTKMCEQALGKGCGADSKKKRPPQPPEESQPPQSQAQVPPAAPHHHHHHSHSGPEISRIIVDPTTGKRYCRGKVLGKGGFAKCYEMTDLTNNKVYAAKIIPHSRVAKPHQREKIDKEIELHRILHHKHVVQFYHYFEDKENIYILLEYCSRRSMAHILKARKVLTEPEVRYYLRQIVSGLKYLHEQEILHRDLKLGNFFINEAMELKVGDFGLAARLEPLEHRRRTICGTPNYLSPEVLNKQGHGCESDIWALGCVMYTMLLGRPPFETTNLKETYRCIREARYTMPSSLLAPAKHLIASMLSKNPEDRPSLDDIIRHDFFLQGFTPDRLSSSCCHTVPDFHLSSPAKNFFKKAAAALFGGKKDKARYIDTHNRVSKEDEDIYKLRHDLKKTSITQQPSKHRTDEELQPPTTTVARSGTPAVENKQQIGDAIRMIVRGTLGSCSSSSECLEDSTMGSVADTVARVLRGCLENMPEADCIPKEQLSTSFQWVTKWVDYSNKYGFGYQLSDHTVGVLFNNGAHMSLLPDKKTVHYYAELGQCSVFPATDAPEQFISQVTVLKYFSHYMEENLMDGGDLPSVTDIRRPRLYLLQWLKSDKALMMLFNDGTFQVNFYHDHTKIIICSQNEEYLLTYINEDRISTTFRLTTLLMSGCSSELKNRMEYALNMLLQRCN

[20] = biological target: Serine/threonine-protein kinase PLK2 (Homo sapiens) (UniProt Q9NYY3); details: at 10 µM

Sequence of SRSF protein kinase 1 (Homo sapiens) (Q96SB4 whole entry): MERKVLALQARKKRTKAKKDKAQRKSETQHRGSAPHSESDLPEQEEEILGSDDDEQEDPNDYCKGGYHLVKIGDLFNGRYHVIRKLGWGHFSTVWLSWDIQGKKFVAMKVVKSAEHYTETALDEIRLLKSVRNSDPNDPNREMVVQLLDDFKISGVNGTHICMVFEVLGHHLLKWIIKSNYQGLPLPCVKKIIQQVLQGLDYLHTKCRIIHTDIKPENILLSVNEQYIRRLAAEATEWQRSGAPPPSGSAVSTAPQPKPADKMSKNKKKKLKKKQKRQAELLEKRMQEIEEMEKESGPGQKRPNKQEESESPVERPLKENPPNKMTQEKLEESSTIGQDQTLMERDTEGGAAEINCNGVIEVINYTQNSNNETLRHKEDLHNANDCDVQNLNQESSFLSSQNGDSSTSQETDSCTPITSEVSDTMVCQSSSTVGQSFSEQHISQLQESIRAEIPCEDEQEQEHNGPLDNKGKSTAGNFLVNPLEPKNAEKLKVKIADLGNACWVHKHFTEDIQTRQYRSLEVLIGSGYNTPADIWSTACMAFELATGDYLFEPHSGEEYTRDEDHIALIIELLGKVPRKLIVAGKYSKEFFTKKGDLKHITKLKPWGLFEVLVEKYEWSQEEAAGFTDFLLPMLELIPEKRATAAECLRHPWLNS
Sequence of Serine/threonine-protein kinase SIK1 (Homo sapiens) (P57059 whole entry): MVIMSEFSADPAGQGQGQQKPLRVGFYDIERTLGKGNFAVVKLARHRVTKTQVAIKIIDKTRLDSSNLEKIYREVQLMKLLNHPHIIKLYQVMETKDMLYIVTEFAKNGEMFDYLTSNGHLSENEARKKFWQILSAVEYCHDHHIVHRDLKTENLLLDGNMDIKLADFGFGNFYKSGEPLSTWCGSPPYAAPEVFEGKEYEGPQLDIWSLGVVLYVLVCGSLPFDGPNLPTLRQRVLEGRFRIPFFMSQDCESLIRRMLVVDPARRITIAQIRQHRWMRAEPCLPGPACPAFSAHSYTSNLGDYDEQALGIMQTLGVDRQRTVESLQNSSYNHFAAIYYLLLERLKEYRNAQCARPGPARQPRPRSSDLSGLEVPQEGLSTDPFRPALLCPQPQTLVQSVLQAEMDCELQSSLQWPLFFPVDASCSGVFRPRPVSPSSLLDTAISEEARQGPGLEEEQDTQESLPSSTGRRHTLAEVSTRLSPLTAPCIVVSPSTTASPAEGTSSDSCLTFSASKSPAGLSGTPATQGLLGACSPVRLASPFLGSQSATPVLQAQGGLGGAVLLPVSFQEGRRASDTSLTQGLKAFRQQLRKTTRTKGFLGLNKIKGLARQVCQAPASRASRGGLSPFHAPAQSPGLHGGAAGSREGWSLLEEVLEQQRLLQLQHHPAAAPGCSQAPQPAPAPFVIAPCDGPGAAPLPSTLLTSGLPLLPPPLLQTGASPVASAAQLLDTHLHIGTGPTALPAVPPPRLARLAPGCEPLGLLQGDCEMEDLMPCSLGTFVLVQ

Structure (SMILES)	residual activity [1]	residual activity [2]	residual activity [3]	residual activity [4]	residual activity [5]	residual activity [6]	residual activity [7]	residual activity [8]	residual activity [9]	residual activity [10]	residual activity [11]	residual activity [12]	residual activity [13]	residual activity [14]	residual activity [15]	residual activity [16]	residual activity [17]	residual activity [18]	residual activity [19]	residual activity [20]
Cn1sc(=O)n(Cc2ccccc2)c1=O	83%	83%	91%	93%	76%	95%	88%	85%	79%	87%	85%	95%	91%	91%	91%	61%	–	–	–	–
O=C(c1ccccc1)c1ccc(N2CCOCC2)cc1O	95%	–	–	100%	94%	89%	98%	100%	95%	–	91%	–	–	–	92%	91%	124%	93%	–	–
Nc1ncnc2c1c(-c1ccc(Oc3ccccc3)cc1)cn2C1CCCC1	27%	104%	103%	93%	90%	87%	57%	–	81%	94%	81%	–	77%	92%	77%	61%	109%	59%	97%	93%
CCCCc1c(-c2ccc(O)cc2)[nH]c2nccnc12	36%	–	–	91%	90%	99%	62%	90%	89%	36%	7%	35%	30%	62%	68%	70%	50%	66%	100%	86%
Nc1ncnc2[nH]nc(Nc3ccc(F)cc3)c12	6%	95%	79%	104%	–	100%	94%	–	–	107%	–	102%	91%	101%	–	77%	91%	97%	102%	95%
CCCC(=O)Oc1ccc2[nH]c(C(=O)c3cc4ccccc4[nH]3)cc2c1	54%	104%	103%	103%	87%	92%	91%	83%	87%	91%	81%	104%	83%	89%	86%	63%	126%	101%	102%	107%
